This note sets out measurements from ChEMBL document CHEMBL3988442, “University of Dundee, Small-Polar-MMV Screening Library” (2021).

In all, about 48,000 compounds went through this assay and about 13,000 (27%) showed an effect of 50% or more. Some of the results follow.

This test has as its system Wolbachia pipientis. In words: Anti-Wolbachia Cell-Based Screen. The format is functional. Set-up: scale not given: in the data most compounds retested in dose-response had high values. The settings on record: 5 µM.
As to `CCc1nnc2n1CCN(C(=O)c1csc(-c3cnn(C)c3)n1)C2`, the “Percent Effect” value is given as -10.57%. On to `CN(C)c1ccc2c(c1)CN(C(=O)c1cnccn1)C2c1cnco1` (centres undefined), for which the “Percent Effect” value came to 6.67%. Consider `Cc1ccc(C(=O)N2C[C@H]3CCCC(OCc4cccnc4)[C@H]3C2)cn1.O=C(O)C(F)(F)F.O=C(O)C(F)(F)F` (some centres undefined), for which the “Percent Effect” value came out at -3.164%. Regarding `COC(=O)C1CCCCN1Cc1cccc(C(=O)NCc2ccco2)c1` (centres undefined), the “Percent Effect” value is listed as 0.7191%. Regarding `CCN1CC2(CCC1=O)CCN(C(=O)c1ccc(Cl)cc1O)CC2`, the “Percent Effect” value is given as -7.361%. Regarding `O=C(NCC1CCN(CCc2ccccc2)C1)NCC1(O)CCC1` (centres undefined), the “Percent Effect” value is listed as -8.264%. In the case of `N#Cc1ccc(N2CCC3(CC2)CC(Oc2cccnc2)CO3)cc1.O=C(O)C(F)(F)F` (centres undefined), the “Percent Effect” value is 18.7%. With `CCc1nc2c(c(N3CCOCC3)n1)CCN(C(=O)c1ccon1)CC2` the figure was 0.9669%; with `CC(=O)N1CCN(Cc2ccco2)CC2(CC(=O)N(C)C2)C1.O=C(O)C(F)(F)F` (centres undefined), 97.89%; with `Cc1cc(CN2CCN(C(C)c3nc(C(C)C)no3)CC2)no1` (centres undefined), 1.416%.

In the case of `Cc1cccc(CC(=O)N2CCCCC2CN)c1.Cl` (centres undefined), the “Percent Effect” value was -0.4794%.

On to `COc1cc2nc(C)sc2cc1NC(=O)CN(C)C(C)C`, for which the “Percent Effect” value is given as -15.43%. For `CCOCCC(=O)N(Cc1ccncc1)C(C)CC` (centres undefined), the “Percent Effect” value was -2.407%.

Turning to `Cc1nc(C)c2c(n1)CCN(Cc1ccsc1)CC2`, the “Percent Effect” value was 5.852%.

As to `CN(C)Cc1cnc(C2CCN(C(=O)c3cc(F)cc(F)c3)C2)[nH]1` (centres undefined), the “Percent Effect” value is reported as 116.9%.

For the compound `CCOc1cccc(NC(=O)Cc2cccc(O)c2)n1`, the “Percent Effect” value is -45.48%. With `O=C(NCCN1CCOCC1)N(Cc1ccoc1)C1CCCCC1`, the “Percent Effect” value was 0.09271%. With `Cc1cccc(NC2CCN(C(=O)Nc3cn[nH]c3)CC2)n1`, the “Percent Effect” value was found to be 110.2%. On to `Cc1nc2ccc(CN3CC4(CCOC4)CCC3=O)cc2[nH]1` (centres undefined), for which the “Percent Effect” value is recorded as 9.533%. Then `CC(C)C1CN(C(=O)c2cc(C3CC3)n[nH]2)CCC(=O)N1CC1CC1` (centres undefined), with 29.09%; and `COCCN1C[C@@H](C)[C@@]2(COCCN(C(=O)c3cccs3)C2)C1.O=C(O)C(F)(F)F`, with 3.824%; and `CN(C)CC(=O)N1CCc2ncnc(-c3ccoc3)c2CC1`, with -8.225%.

Turning to `Cc1ccc(-n2nnc(C(=O)NCC3CCCCC3)n2)cc1`, the “Percent Effect” value is on record as 3.646%. In the case of `Cc1cc(C)n(NC(=O)c2ccccc2C)c(=O)c1`, the “Percent Effect” value turned out to be 92.68%. In the case of `CCC(=O)N1CCC(n2cc(C(C)(C)O)nn2)CC1`, the “Percent Effect” value is listed as -6.105%. Turning to `O=c1[nH]c2nc(NCC3CCCO3)ncc2c(=O)n1-c1cccc(F)c1` (centres undefined), the “Percent Effect” value is -6.626%.

As for `c1nc(N2CCCC(Cn3cncn3)C2)c2ccsc2n1` (centres undefined), the “Percent Effect” value was 13.9%. Consider `Cc1cc(Cl)ccc1NCc1cnn(C2CCS(=O)(=O)C2)c1` (centres undefined), for which the “Percent Effect” value is given as 23.97%. For the compound `CN(Cc1ccccc1)C(=O)CS(=O)(=O)Cc1ccc(Cl)c(Cl)c1`, the “Percent Effect” value is -2.386%. With `CC(=O)Nc1ccc2c(c1)nc1n2[C@@H](CNCc2ccccc2)COC1`, the “Percent Effect” value came to -2.529%. Consider `CN(C)CC(=O)N1CCC2(CC1)Cc1ccccc1CN(C)C2=O.O=C(O)C(F)(F)F`, for which the “Percent Effect” value came to 100.6%. Take `COc1ccc(F)cc1C[S+]([O-])CC(=O)NCC(C)C` (centres undefined): the “Percent Effect” value is recorded as -12.33%. `O=C(c1cccs1)N1CCCC(c2cc(C(F)F)n3ncnc3n2)C1` (centres undefined): the “Percent Effect” value was determined as 74.84%.

With `COCc1nc(CNc2cccc(-c3csc(C)n3)c2)cs1`, the “Percent Effect” value was -8.53%. For `Cc1nc(CN2C(=O)CC[C@@H]3[C@H]2CCN3C2CCOCC2)cs1.O=C(O)C(F)(F)F`, the “Percent Effect” value turned out to be 88.53%. Take `O=C(Nc1ccccc1)C1CN(CC2CC2)CC12CCOCC2.O=C(O)C(F)(F)F` (centres undefined): the “Percent Effect” value is -9.303%. Then `Cc1cc(C)nc(CN2CCOC(c3ccc(Cl)cc3)C2)n1` (centres undefined), with -0.4936%. As for `CN1C(Cn2cccn2)C[C@@H]2CN(Cc3nccs3)CC[C@@H]21` (some centres undefined), the “Percent Effect” value is reported as 108%. As to `CC(=O)Nc1ccc(CCC2(NC(=O)C3CCCO3)CCCCC2)cn1` (centres undefined), the “Percent Effect” value is given as 144.1%. `CCS(=O)(=O)N1CCC2(CCC(N3CCCC3)c3ccccc32)CC1.O=C(O)C(F)(F)F` (centres undefined): the “Percent Effect” value is recorded as 6.992%.

With `Cc1ccc2nc(C)cc(C(=O)N3C[C@H]4CCC[C@@]4(CO)C3)c2c1`, the “Percent Effect” value is -30.24%. Then `Cc1ccc(C)c(OC2CCN(C(=O)c3ccc(O)nc3)CC2)c1`, with -12.69%; and `COCc1noc(-c2ccc(N(C)Cc3ncccc3C)nc2)n1`, with 79.04%; and `CCC(=O)N1CC[C@H]2[C@H](C[C@@H](Cn3cccn3)N2c2nccs2)C1.O=C(O)C(F)(F)F.O=C(O)C(F)(F)F`, with 119.1%.

On to `COCC1(CNC(=O)Nc2cc(F)ccc2OC)CCCC1`, for which the “Percent Effect” value is given as -0.947%.

For the compound `Cc1cc(NC(=O)C(C)N2CCCN(c3nccs3)CC2)on1` (centres undefined), the “Percent Effect” value turned out to be -9.765%. As for `Cc1nc(-c2c(C)noc2C)cc(C2CCN(S(=O)(=O)N(C)C)CC2)n1`, the “Percent Effect” value is 103.8%. Turning to `COc1c(CNCCC(=O)Nc2cccc(C)n2)c(C)nn1C`, the “Percent Effect” value is listed as 6.6%. For `COc1cccc(OCC2CCCN(C(=O)c3cc(C)n[nH]3)C2)c1` (centres undefined), the “Percent Effect” value was found to be -67.83%. Turning to `O=C(Nc1cccc2ccccc12)N1CCC(N2CCSCC2)CC1`, the “Percent Effect” value was -0.7759%. With `O=C1[C@H]2CC[C@H](CN(C3CCOCC3)C2)N1Cc1cscn1` the figure was -44.85%; with `CCN(Cc1cc(Br)ccc1F)C(=O)C(C)NC(N)=O` (centres undefined), -3.713%.

Regarding `c1cc(-c2nc(CN3CCn4c(nnc4C4CC4)C3)cs2)cs1`, the “Percent Effect” value was -6.477%. For `CC(=O)N1CCN(Cc2nccs2)CC2(CC(=O)N(C)C2)C1.O=C(O)C(F)(F)F` (centres undefined), the “Percent Effect” value is 92.61%. As for `Cc1nc(CNCC2Cn3nncc3CO2)cs1.O=C(O)C(F)(F)F` (centres undefined), the “Percent Effect” value turned out to be 95.04%. Then `CCc1nccn1CCCNC(=O)CN1CCN(c2ncccn2)CC1`, with -11.95%; and `CCc1n[nH]c(C2CN(C(=O)c3cnc(C)s3)CCO2)n1` (centres undefined), with 1.148%. In the case of `O=c1nc(SCc2ccncc2)c2c(n1CCO)CCCC2`, the “Percent Effect” value amounted to -12.21%. Take `C=Cc1cccc(CN2CCCn3nc(CNS(C)(=O)=O)cc3C2)c1`: the “Percent Effect” value is given as 10.79%. As to `Cc1cc(C)c2nc(C)c(C(=O)N3CCC(N4CCCC4)CC3)cc2c1`, the “Percent Effect” value stood at 84.44%.

For the compound `c1cnc(N2CCO[C@H]3CN(CC4CCCC4)C[C@H]32)cn1`, the “Percent Effect” value is given as 112.8%. As to `O=C(c1ccc(Cl)o1)N1CCCC(c2cc(C(F)(F)F)[nH]n2)C1` (centres undefined), the “Percent Effect” value is given as -0.4503%. `N#Cc1cccc(N2CCCC(CO)(CCOc3ccccc3)C2)n1` (centres undefined): the “Percent Effect” value is -9.375%.

Consider `CCCNC(=O)c1cc(-c2ccn(C(C)C)n2)n2ccccc12`, for which the “Percent Effect” value was -14.06%. Consider `Cc1cc(CNC(=O)C2CCCCN2C(=O)OC(C)(C)C)no1` (centres undefined), for which the “Percent Effect” value turned out to be 8.299%. `COc1ccc(C2=C(C)C(N3CCc4ccccc4C3)=NS2(=O)=O)cc1`: the “Percent Effect” value was found to be -1.571%. `CC1CCCCN1C1CN(c2ccnc(C(=O)NCc3ccco3)c2)C1` (centres undefined): the “Percent Effect” value is listed as 0.5235%. Take `Cc1nnn2c1COCC(CNCc1nccs1)C2.O=C(O)C(F)(F)F` (centres undefined): the “Percent Effect” value is listed as -0.1911%. As to `Cc1ccc(C2CN(C(=O)c3c(C)cc(C)[nH]c3=O)CCO2)c(C)c1` (centres undefined), the “Percent Effect” value is given as 7.803%. As to `Cc1noc(CSc2ccc(C(F)(F)F)cn2)n1`, the “Percent Effect” value is on record as -11.43%.

As for `CC(C)Nc1nc(N2CCCC2)nc2c1CN(S(C)(=O)=O)CC2`, the “Percent Effect” value is reported as 105.6%. As to `COCC(=O)NCC1Cn2nnc(-c3ccncc3)c2CO1.O=C(O)C(F)(F)F` (centres undefined), the “Percent Effect” value was -3.08%. For the compound `O=C(NC1(c2nnn(Cc3ccncc3)n2)CCCC1)c1ccccc1`, the “Percent Effect” value was -7.35%. For the compound `c1cc(CCN2CCC(NCc3ccsc3)CC2)ccn1`, the “Percent Effect” value was determined as -8.408%. Then `CC(=O)N1CC[C@H]2[C@H](C[C@@H](CN3CCCC3)N2c2nccs2)C1.O=C(O)C(F)(F)F.O=C(O)C(F)(F)F`, with 95.98%; and `CN1CCN(C2CCN(Cc3noc(C4CC4)n3)CC2)C1=O`, with 10.17%. For `COc1cccc(C(=O)N2CCCC2c2ncc3c(n2)CCN(C)C3)c1` (centres undefined), the “Percent Effect” value was 114.1%. With `O=C(O)C(F)(F)F.O=C(O)C(F)(F)F.O=C(O)CN1CCCC2(CCN2Cc2cccc(F)c2)C1` (centres undefined) the figure was 109.4%; with `CC(CCc1cccn1C)NC(=O)Nc1cccn(C)c1=O` (centres undefined), -4.481%. With `CC(C)(C)NC(=O)N1CCC(Oc2ccc(C(F)(F)F)cn2)CC1` the figure was 116.4%; with `COCc1ccc(C(=O)NS(=O)(=O)c2ccc3c(c2)CCC(=O)N3)cc1`, -28.72%; with `COCCn1c2c(ccc1=O)CC(NC(=O)c1cscn1)CC2` (centres undefined), -30.94%.

For `CC(C)n1ccnc1C1CCCN(c2ccccn2)C1` (centres undefined), the “Percent Effect” value was 3.899%.

Turning to `Cn1ncc2c1CCCC2NCc1cccnc1` (centres undefined), the “Percent Effect” value was 87.53%.

Take `N[C@H]1CN(C(=O)Cc2ccc(CO)cc2)C[C@@H]1C1CC1`: the “Percent Effect” value was found to be -4.225%.

Regarding `CCn1ccnc1C1CCCN(c2nccc3ccccc23)C1` (centres undefined), the “Percent Effect” value is reported as -22.2%. For `Cc1cc(N2CCC(O)(CN(C)C(=O)CCN)CC2)c2cnccc2n1`, the “Percent Effect” value came to 69.28%. Turning to `CC(C)(C)OC(=O)NC(C)(C)c1noc(Cn2ccnc2)n1`, the “Percent Effect” value was 11.22%. For `CCOc1ccc(CC(CNC(=O)c2occc2C)C(N)=O)cc1` (centres undefined), the “Percent Effect” value was determined as -2.596%. On to `CN(C)S(=O)(=O)N(Cc1cscn1)c1ccccc1`, for which the “Percent Effect” value is 6.938%. Regarding `CCN1CCC(Cn2ccc3c(OC)c(OC)ccc3c2=O)C1` (centres undefined), the “Percent Effect” value is -8.791%. As for `O=C(NCCn1ccc(-c2ccncc2)n1)c1ccncc1`, the “Percent Effect” value was -0.4931%.

As to `COc1ccc(S(=O)(=O)NCC(O)c2sccc2C)cc1C` (centres undefined), the “Percent Effect” value is on record as 4.303%.

Take `Cn1cc(C2CCCN2C(=O)c2cnc(C3CC3)s2)cn1` (centres undefined): the “Percent Effect” value came to 90.11%. Consider `Oc1ccc(Br)c(CNc2cccc(-c3nnc[nH]3)c2)c1`, for which the “Percent Effect” value turned out to be -21.72%.

As to `CC(=O)NCC(=O)N1CCc2nc(C)nc(C)c2CC1`, the “Percent Effect” value is reported as -10.4%. For `CC(=O)c1ccc(Cl)c(Cl)c1OCC(=O)NCC(F)(F)F`, the “Percent Effect” value was -11.44%. For `Fc1cnc(N2CC[C@@H]3O[C@H](COCc4ccccn4)CC[C@@H]32)nc1.O=C(O)C(F)(F)F.O=C(O)C(F)(F)F`, the “Percent Effect” value is reported as -8.752%.

Take `CCc1nc(C2CCCN(C(=O)CN(C)S(C)(=O)=O)C2)no1` (centres undefined): the “Percent Effect” value was 1.006%. Turning to `CC(C1CCN(Cc2ccc(N(C)C)nc2)CC1)N(C)C` (centres undefined), the “Percent Effect” value is 14.62%.

Regarding `COc1ccc(C)cc1CC(=O)NC(CC(=O)O)c1ccc(F)cc1` (centres undefined), the “Percent Effect” value is 6.211%.

For `N#Cc1cccc(NC2CC(=O)N(CCc3ccc(F)cc3)C2)n1` (centres undefined), the “Percent Effect” value stood at 1.885%. For `Cc1occc1C(=O)N1CCCC2(CCN(c3ccccc3)C2=O)C1` (centres undefined), the “Percent Effect” value is on record as 4.886%.

For `O=C(NCc1nc(NC2CCCC2)c2cc(Cl)ccc2n1)c1cscn1`, the “Percent Effect” value is given as 4.35%.
